# Hits are enriched below; roughly 2.9% of the tested compounds scored in any of these assays.
# PTAP TSG101 blk: blocks PTAP/TSG101 interaction to inhibit HIV-1 budding; 340,000 tested, under 10 active; Fluorescence polarization, FITC-PTAP peptide / Tsg101 binding; Potency, µM (titrated, usually from 115 µM), for inactives: at the top dose activity change, negative = inhibition, usual class: inhibitors; active means well fitted inhibition curve with a large enough effect in the main read-out, with a control signal flat, not every such curve was filed as active; inconclusive means small, poorly fitted or top-dose-only effect, or effect the other way, or a change in a side signal; inactive means no such curve, though single readings can be large or run the other way; further: potency means the concentration at half of the fitted maximal effect; % of control where 0% means no effect
#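 Compounds were pin-transferred onto Tsg101 binding domain (10 uM final) in HEPES pH 7.5 buffer, then FITC-PTAP peptide was added at 50 nM final. After 20 min at RT, polarization reported peptide displacement across a qHTS concentration series.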
# Rango complex inh: Rango-importin beta binding inhibition | Rango CFP/YFP FRET sensor + importin beta, 45 min | Potency, µM (doses to about 92.2 µM), for the others: at the highest dose inhibition of complex formation | 0.031% of 340,000 active | Q14974;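 further: potency means the concentration at half of the fitted maximal effect; 0% = DMSO wells and 100% = buffer wells lacking importin beta; nearly all actives have a fitted effect of over 15% in size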
# Target sequence (Q14974 whole entry, looked up): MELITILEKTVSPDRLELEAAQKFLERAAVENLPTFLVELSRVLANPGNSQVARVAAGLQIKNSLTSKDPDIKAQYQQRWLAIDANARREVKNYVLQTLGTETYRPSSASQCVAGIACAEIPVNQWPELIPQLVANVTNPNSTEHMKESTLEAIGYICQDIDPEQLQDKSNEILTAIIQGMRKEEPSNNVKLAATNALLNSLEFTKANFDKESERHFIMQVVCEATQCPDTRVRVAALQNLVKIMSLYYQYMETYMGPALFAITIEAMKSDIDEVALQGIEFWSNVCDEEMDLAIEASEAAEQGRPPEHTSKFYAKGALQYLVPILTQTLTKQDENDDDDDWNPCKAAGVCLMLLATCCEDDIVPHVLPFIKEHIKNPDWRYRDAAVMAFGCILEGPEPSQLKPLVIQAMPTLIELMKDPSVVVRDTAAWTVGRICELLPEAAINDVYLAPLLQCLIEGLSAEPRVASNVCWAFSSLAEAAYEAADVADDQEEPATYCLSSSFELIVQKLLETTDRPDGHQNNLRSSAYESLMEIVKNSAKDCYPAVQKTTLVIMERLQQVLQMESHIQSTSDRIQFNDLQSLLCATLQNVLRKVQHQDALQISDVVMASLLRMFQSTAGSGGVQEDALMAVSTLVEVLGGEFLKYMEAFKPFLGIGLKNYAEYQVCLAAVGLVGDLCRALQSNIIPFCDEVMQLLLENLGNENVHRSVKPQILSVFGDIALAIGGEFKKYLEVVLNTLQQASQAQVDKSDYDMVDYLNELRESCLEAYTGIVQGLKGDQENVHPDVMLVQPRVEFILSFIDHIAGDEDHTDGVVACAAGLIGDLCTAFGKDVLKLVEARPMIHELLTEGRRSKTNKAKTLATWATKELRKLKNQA
#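 FRET biosensor Rango (snurportin 1 IBB between N-terminal EYFP and C-terminal Cerulean), 50 nM in PBS/1 mM DTT/0.02% Tween-20/0.1% BSA, preincubated 5 min RT with compound; 0.125 microM importin beta added, 45 min RT, CFP/YFP FRET ratio read.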
# Rango release inh: prevents RanGTP from dissociating the Rango-importin beta complex. Biochemical FRET Rango-importin beta, RanGTP-induced dissociation. Potency, µM (doses to about 46.1 µM), for the others: at the highest dose activity change, negative = inhibition. 0.071% of 340,000 active. AID 540253; further: potency means the concentration at half of the fitted maximal effect; % of control where 0% means no effect; nearly all actives have a fitted effect of over 45% in size
#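 Compounds preincubate 5 min with complex of recombinant Rango and importin beta in PBS with 1 mM DTT. Ran (0.6 uM) loaded with 2 mM GTP plus 0.2 uM RCC1 starts dissociation; FRET is recorded 45 min later.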
# Mm-Cpn inhibitor: inhibitors of Methanococcus maripaludis chaperonin TRiC (MmCpn) | purified Mm-Cpn ATPase, ADP Transcreener TR-FRET | Potency, µM (top dose mostly 76.9 µM), without a hit: at the top dose activity, negative = inhibition, hits mostly inhibitors | 0.031% of 330,000 active | AID 504842; active means well fitted inhibition curve with a large enough effect; inconclusive means small, poorly fitted or top-dose-only effect; further: potency means the concentration at half of the fitted maximal effect; on the % scale 0 is the no-effect control and ±100 the full control effect; nearly all actives have a fitted effect of over 80% in size
#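 Eu-cryptate anti-ADP/ADP-d2 competition gives a ratio inversely related to ADP. Enzyme at 25 nM was pre-exposed to compound for 10 min, then given 10 uM ATP for 30 min, 37°C throughout.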
# DRD3 agonist: D3 dopamine receptor (human) agonism; D3R DiscoveRx beta-arrestin cells, luminescence, 90 min; AID 652048; 0.58% of 410,000 active; max activation, %; P35462; in the data active means max activation above about 30%; further: 0% is about no effect
#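 Cells at 1500/well, incubated overnight, then treated with pinned compounds (dopamine as control) for 90 min at 37 degrees C. DiscoveRx reagent added for 30 - 60 minutes at room temperature; luminescence read.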
# DRD3 antagonist: antagonists of human D3 dopamine receptor. max response, negative = inhibition, %. P35462. D3R cells, DiscoveRx beta-arrestin luminescence, antagonist mode; stronger effect = lower value. 2.5% of 360,000 active; in the data active means max response below about -50%; inconclusive means no clear call, values can overlap the other calls; further: on the % scale 0 is the no-effect control and ±100 the full control effect
#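 Cells expressing the human receptor were seeded at 1500 cells/well, incubated overnight at 37 degrees C in 5% CO2, then exposed to library compounds with dopamine controls for 90 minutes at 37 degrees C before luminescent detection.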
# * = called active by the depositor; u = inconclusive; x = no result shown; ! = a repeat was not active. Unless noted, the call rests on the fitted dose curve.
SMILES,PTAP TSG101 blk,Rango complex inh,Rango release inh,Mm-Cpn inhibitor,DRD3 agonist,DRD3 antagonist
CCC(C(=O)Nc1cc(F)ccc1F)n1nc(C)c2c(C)n(-c3ccc(C)cc3)nc2c1=O (stereo not given),-2%,-1%,12%,-1%,59*!,31
O=C(NC(c1ccc2ccccc2n1)c1cccs1)C1CCN(Cc2cccc(C(F)(F)F)c2)CC1 (stereo not given),x,x,x,x,-24,u
COc1ccc(OC)c(CNS(=O)(=O)c2cc(-c3onc(C)c3C)ccc2C)c1,x,x,x,x,10,x
CC(C)C[C@H]1COc2cc(N3CCN(Cc4ccccc4F)CC3)ccc2S(=O)(=O)N1,x,x,x,x,-9,-66*
COc1ccc(NC(=O)CSCc2cnn(-c3ccccc3)c2-n2cccc2)cc1,x,x,x,x,-5,x
COc1ccc(-n2sc3ccc(F)cc3c2=O)cc1,x,-1%,0%,-7%,-43,-55*
CCc1ccc(Sc2cc(C(=O)NCCCN3CCCC(C)C3)c3ccccc3n2)cc1 (stereo not given),x,x,x,x,-11,x
CC1(Cc2ccc(OC(F)(F)F)cc2)C(=O)Nc2ccc(OC(F)(F)F)cc21 (stereo not given),x,x,x,x,11,0
COc1ccccc1N1CCN(CCCNC(=O)Cn2ncc3c([nH]c4ccccc43)c2=O)CC1,-3%,0%,6%,1%,-22,-108*
COc1ccc(CNC[C@H]2O[C@@H](n3ccc(=O)[nH]c3=O)[C@H](O)[C@@H]2O)cc1OC,-1%,-1%,4%,x,-6,-59*
COc1ccc(NS(=O)(=O)c2cccc(C(=O)NCC(c3ccco3)N3CCCCC3)c2)cc1 (stereo not given),0%,u,2%,1%,-16,-26
O=c1c2ccccc2c2ccccc2c(=O)n1Cc1cccnc1,-4%,3%,-5%,0%,-9,-108*
CCN1C(=O)/C(=C2\C=Cc3ccccc3N2CC)SC1=S,-9%,0%,9%,2%,-14,-91*
O=C(O)c1ccccc1NS(=O)(=O)c1ccc2c(c1)OCCO2,-4%,5%,2%,5%,-1,-16
CCOC(=O)c1oc2ccccc2c1NC(=O)COC,x,0%,0%,1%,-7,-52*
Cc1cc(C)c2nc(C)cc(N/N=C/c3ccc(O)cc3)c2c1,-11%,u,15µM*,-1%,-18,u
Cc1cc2ccccc2c(=O)n1CC(=O)NCC(=O)N1CCN(c2ccccc2)CC1,-13%,-3%,-23%,4%,-8,-52*
COc1ccc(CO[C@@H]2O[C@H](CO)[C@@H](O)[C@H](O)[C@H]2NC(C)=O)cc1OC,0%,3%,-9%,1%,-4,-52*
COc1cc2c(cc1OC)CN(CCOc1ccc(Br)cc1)CC2,-5%,0%,-10%,0%,-2,-100*
CN1CCN(C(c2ccccc2)c2ccc(Cl)cc2)CC1 (stereo not given),-3%,0%,-6%,0%,-91,-92*
COC(=O)c1c(C(=O)OC)c2c(-c3ccccc3)cc3cccc1n32,x,x,x,x,34*,93
COc1cc(OC)cc(-c2nc3nc(C)c(CCC(=O)Nc4ccc(C)cc4C)c(C)n3n2)c1,x,x,x,x,-13,x
Cc1ccc([N+](=O)[O-])c(OCCCN2CCCCCC2)c1,0%,-1%,-1%,0%,-11,u
COc1cccc(OCC(O)CN2CCC(Cc3ccccc3)CC2)c1 (stereo not given),0%,-1%,-2%,-2%,-9,-13
NC(=O)CSC1=Nc2ccccc2C2=NC(c3ccccc3)C(=O)N12 (stereo not given),-2%,-3%,0%,1%,5,-7
CC(=O)N1CCN(S(=O)(=O)c2cccc(C(=O)OCc3cccc(F)c3)c2)CC1,-3%,0%,18%,1%,-1,32
Cc1cc(-c2ccc(C)c(S(=O)(=O)NCCCN3CCN(c4ccccc4)CC3)c2)on1,-3%,0%,-10%,-3%,0,u
CN(CC(=O)NC1CCCc2ccccc21)C1CCCCC1 (stereo not given),-1%,-4%,-2%,0%,-12,-51*
O=C(Cc1ccc(F)cc1)NCc1ccc2c(c1)CCN2C(=O)c1ccc(F)cc1,x,x,x,x,5,x

# From PubChem
